Measured values reported in ChEMBL document CHEMBL3988442, “University of Dundee, Small-Polar-MMV Screening Library” (2021).

Key:
[1] = target: T1, Aspartate--tRNA(Asp/Asn) ligase (Mycobacterium tuberculosis (strain ATCC 25618 / H37Rv)) (UniProt P9WFW3); test: Assay for Asp RNA synthetase-1 from Mycobacterium tuberculosis; format: functional; parameters: scale not given: direction of the effect not stated beside the values; conditions: 30 µM; also: in the data most compounds retested in dose-response had high values
T1 sequence (whole entry): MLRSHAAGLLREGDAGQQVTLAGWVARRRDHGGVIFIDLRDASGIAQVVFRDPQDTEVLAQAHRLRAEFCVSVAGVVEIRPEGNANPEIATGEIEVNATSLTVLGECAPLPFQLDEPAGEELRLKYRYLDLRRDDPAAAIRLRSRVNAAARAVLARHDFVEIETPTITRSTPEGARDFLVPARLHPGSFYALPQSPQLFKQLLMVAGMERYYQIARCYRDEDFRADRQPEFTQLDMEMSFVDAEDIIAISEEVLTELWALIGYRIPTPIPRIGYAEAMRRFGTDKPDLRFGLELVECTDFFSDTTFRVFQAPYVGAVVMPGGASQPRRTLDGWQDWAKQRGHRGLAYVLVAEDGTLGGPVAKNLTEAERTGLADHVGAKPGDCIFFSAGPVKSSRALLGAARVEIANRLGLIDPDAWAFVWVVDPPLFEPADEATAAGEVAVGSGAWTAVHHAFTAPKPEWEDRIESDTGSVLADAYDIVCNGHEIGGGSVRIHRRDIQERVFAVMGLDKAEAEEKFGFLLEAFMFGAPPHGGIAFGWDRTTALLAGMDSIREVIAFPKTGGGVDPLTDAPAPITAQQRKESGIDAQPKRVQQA

[2] = target: Shiga toxin 2 (Escherichia coli O157:H7) (UniProt P09385+P09386); test: E. coli 0.157:H7 Shiga Toxin SOP - stx2 screening assay; format: functional; parameters: scale not given: direction of the effect not stated beside the values; conditions: 30 µM

SMILES	Percent Effect [1] [%]	Percent Effect [2] [%]
O=C(NC[C@@H]1CCCN1)c1cc(COc2cccc(C(F)(F)F)c2)[nH]n1	1.98	-15.7
CCn1cc(CNC2CC(=O)N(CCc3cccc(Cl)c3)C2)cn1 (centres undefined)	-2.05	-2.75
CCC(CC)NC(=O)Cn1nc(C)nc1-c1ccccc1	-2.19	23
CNC(=O)CS(=O)(=O)C1CCN(S(=O)(=O)c2ccccc2Br)CC1	-6.53	-14
O=C(c1ccncc1)N1CCCC2(COCCN(c3ccccc3)C2)C1 (centres undefined)	2.82	-1.46
Cc1nc(C)n(C2CCCN(C(=O)Cc3n[nH]c4ccccc34)C2)n1 (centres undefined)	2.55	-3.54
Cc1ccc(CC2CCCN2CC(=O)NCc2cccnc2)cc1 (centres undefined)	0.509	16.7
CC(NC(=O)c1ccc2c(c1)OCC(=O)N2)c1ccccc1F (centres undefined)	7.05	24
CNc1cccc(C2CCCN(C(C)=O)C2)n1 (centres undefined)	7.52	23.2
CC(C)NC(=O)c1nnn(-c2cccc(C(F)(F)F)c2)c1N	0.111	-1.08
COCCN1CCC2(CC1)CN(C(=O)N(C)C)c1ccc(C)cc12	0.0764	-2.72
CCOc1ccc(CC(=O)N2CCN(c3nccn3C)CC2)cc1	5.09	-64.2
CCN(CCn1cccn1)Cc1nc(-c2ccccc2F)oc1C	-0.808	-3.06
c1cc2c(cc1C1CCCN1Cc1nnnn1C1CC1)OCCO2 (centres undefined)	-1.25	3.61
Cn1cc(CN2CCC3(CC2)CC(c2ccncc2)C(=O)N3)cn1 (centres undefined)	12.5	-4.24
Cc1ccc(CNC(=O)N2CCN(Cc3ccsc3)CC2)n1C	0.896	-31.3
CCC1CN(CCNC(C)=O)CCN1CCOC (centres undefined)	15	16.5
